The nature of experiment [1]: small molecules captured by biotinylated probe aFSTL3 – biochemical, small-molecule microarray, fluorescence 635/667, stem cell growth factor project, primary screen (AID 1064).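 Note: measures binding of the biotinylated anti-FSTL3 antibody to printed compounds.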 The conditions noted are these: higher = more signal.
Experiment [2] is described as follows: binders from COS7 lysate, DM2A8 probe, primary screen, torsin A project, cell lysate, small-molecule microarray, fluorescence 635/667 (AID 1065). The conditions noted are these: higher = more signal, COS7 lysate expressing mutant human TOR1A.
A short description of experiment [3]: small molecules captured by biotinylated probe aFGF2 – biochemical, small-molecule microarray, fluorescence 635/667, stem cell growth factor project, primary screen (AID 1067).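 Note: measures binding of biotinylated aFGF2 protein to printed compounds on slides; z-score merges feature fluorescence and signal-to-noise across triplicate slides.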 The conditions noted are these: higher = more signal.
A short description of experiment [4]: small molecules captured by biotinylated probe aFGF10 – biochemical, small-molecule microarray, fluorescence 635/667, stem cell growth factor project, primary screen (AID 1071).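 Note: score merges 667 nm spot intensity and signal to noise from triplicate slides.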 The following applies: higher = more signal.
The target of experiment [5] is Neurogenic locus notch homolog protein 2 (Homo sapiens) (UniProt Q04721). Description: small molecules binding Notch2 protein – biochemical, small-molecule microarray, 635 nm fluorescence, stem cell growth factors, primary screen (AID 1073). The conditions noted are these: higher = more signal.
Experiment [6] addresses Pro-neuregulin-1, membrane-bound isoform (Homo sapiens) (UniProt Q02297). Description: small molecules binding neuregulin-1 protein – biochemical, small-molecule microarray, fluorescence 635/667, psychiatric disease protein project, primary screen (AID 1075).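 Note: score combines 667 nm spot fluorescence with signal to noise.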 The following applies: NRG1 binding, 635 nm fluorescence, higher = more signal.
In experiment [7] the test system is Neuregulin-1 EGF-like domain. Kind of experiment: small molecules binding NRG1 EGF domain – biochemical, small-molecule microarray, 635 nm fluorescence, primary screen (AID 1081).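 Note: binding of the protein to compounds printed on small-molecule microarray slides.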 The conditions noted are these: higher = more signal.
Experiment [8] in a line: FRG1 expression reporter modulators in myotubes – cell-based, C2C12 myotubes, firefly/Renilla luciferase, luminescence, FRG1 inhibition for FSHD, primary screen (AID 1084). The following applies: FRG1 promoter luciferase, higher = more signal, called active from +8 up or from −8 down.
Experiment [9] in a line: small molecules captured by biotinylated probe aFST – biochemical, small-molecule microarray, fluorescence 635/667, stem cell growth factor project, primary screen (AID 1086).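 Note: score merges 667 nm fluorescence with signal-to-noise of each printed compound spot.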 The conditions noted are these: higher = more signal.
Experiment [10] can be described thus: binders of probe aHhip on microarray, primary screen, stem cell growth factor project, biochemical, small-molecule microarray, fluorescence 635/667 (AID 1087).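 Note: score merges spot fluorescence at 667nm with spot signal to noise ratio.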 The conditions noted are these: higher = more signal.
Experiment [11] deals with PRMT1 (protein arginine N-methyltransferase 1). Description: small molecules binding arginine methyltransferase PRMT1 – biochemical, small-molecule microarray, 635 nm fluorescence, primary screen (AID 1088).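 Note: binding of Prmt1 protein to compounds spotted on small-molecule microarray slides.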 The conditions noted are these: higher = more signal.
A short description of experiment [12]: growth effects on S. cerevisiae YJM789 – YJM789 clinical isolate, OD600, 24 h, basal, primary screen (AID 1089).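 Note: growth of clinical yeast isolate S. cerevisiae YJM 789 seeded 1000 cells per well; test concentration not given here.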 The conditions noted are these: higher = more signal, called active from +8 up or from −8 down.
The nature of experiment [13]: S. pombe growth modifiers, basal conditions – strain 972, OD600, 24 h, no modulator, primary screen (AID 1090).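 Note: basal condition with compound alone and no growth modifier present; test concentration not given here.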 The conditions noted are these: S. pombe 972 growth, higher = more signal, called active from +8 up or from −8 down.
Experiment [14] can be described thus: budding yeast growth modifiers under rapamycin – strain BY4716, OD600, 96 h, primary screen (AID 1091). Note: test concentration not given here. The following applies: S. cerevisiae BY4716 + rapamycin, higher = more signal, called active from +8 up or from −8 down.
Experiment [15] addresses Torsin-1A-interacting protein 2 (Homo sapiens) (UniProt Q8NFQ8). Kind of experiment: small molecules binding lysate-expressed LULL1 – cell lysate, human LULL1 lysate, 635/667 nm fluorescence, primary screen (AID 1092).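 Note: score merges per-feature 667 nm fluorescence with signal-to-noise.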 The following applies: small-molecule microarray, hLULL1 lysate binding, 635 nm fluorescence; higher = more signal.
Experiment [16] can be described thus: optical density change of DRC41 E. coli – strain DRC41, OD650, 24 h, E. coli filamentation project, primary screen (AID 1093).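 Note: MC1000 strain lacking acrAB efflux and sulA so SOS filamentation is blocked; test concentration not given here.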 The conditions noted are these: E. coli DRC41 growth, higher = more signal, called active from +8 up or from −8 down.
A short description of experiment [17]: probe aLefty2 binding to arrayed compounds – biochemical, biotinylated probe, 635/667 nm fluorescence, primary screen (AID 1094).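 Note: score merges spot fluorescence near 667 nm with spot signal-to-noise ratio.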 The conditions noted are these: small-molecule microarray, higher = more signal.
In experiment [18] the test system is Noggin (protein binding on small-molecule microarray). Description: small molecules binding Noggin protein – biochemical, 635/667 nm fluorescence, primary screen (AID 1095).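 Note: score merges 667 nm feature fluorescence with signal to noise over triplicate slides.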 The conditions noted are these: 635 nm fluorescence, higher = more signal.
Experiment [19] deals with Neurogenic locus notch homolog protein 3 (Homo sapiens) (UniProt Q9UM47). Kind of experiment: small molecules binding NOTCH3 protein – biochemical, 635/667 nm fluorescence, primary screen (AID 1096). The following applies: small-molecule microarray, 635 nm fluorescence, higher = more signal.
Experiment [20] can be described thus: probe aEGFR binding to arrayed compounds – biochemical, biotinylated probe, 635/667 nm fluorescence, primary screen (AID 1097).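 Note: probe is a biotinylated anti-EGFR antibody binding compounds printed on slides; score combines fluorescence near 667 nm and signal to noise of each spot.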 The conditions noted are these: small-molecule microarray, higher = more signal.

The source made the active and inactive calls.

Sequence of Neurogenic locus notch homolog protein 2 (Homo sapiens) (Q04721 whole entry, looked up, canonical isoform): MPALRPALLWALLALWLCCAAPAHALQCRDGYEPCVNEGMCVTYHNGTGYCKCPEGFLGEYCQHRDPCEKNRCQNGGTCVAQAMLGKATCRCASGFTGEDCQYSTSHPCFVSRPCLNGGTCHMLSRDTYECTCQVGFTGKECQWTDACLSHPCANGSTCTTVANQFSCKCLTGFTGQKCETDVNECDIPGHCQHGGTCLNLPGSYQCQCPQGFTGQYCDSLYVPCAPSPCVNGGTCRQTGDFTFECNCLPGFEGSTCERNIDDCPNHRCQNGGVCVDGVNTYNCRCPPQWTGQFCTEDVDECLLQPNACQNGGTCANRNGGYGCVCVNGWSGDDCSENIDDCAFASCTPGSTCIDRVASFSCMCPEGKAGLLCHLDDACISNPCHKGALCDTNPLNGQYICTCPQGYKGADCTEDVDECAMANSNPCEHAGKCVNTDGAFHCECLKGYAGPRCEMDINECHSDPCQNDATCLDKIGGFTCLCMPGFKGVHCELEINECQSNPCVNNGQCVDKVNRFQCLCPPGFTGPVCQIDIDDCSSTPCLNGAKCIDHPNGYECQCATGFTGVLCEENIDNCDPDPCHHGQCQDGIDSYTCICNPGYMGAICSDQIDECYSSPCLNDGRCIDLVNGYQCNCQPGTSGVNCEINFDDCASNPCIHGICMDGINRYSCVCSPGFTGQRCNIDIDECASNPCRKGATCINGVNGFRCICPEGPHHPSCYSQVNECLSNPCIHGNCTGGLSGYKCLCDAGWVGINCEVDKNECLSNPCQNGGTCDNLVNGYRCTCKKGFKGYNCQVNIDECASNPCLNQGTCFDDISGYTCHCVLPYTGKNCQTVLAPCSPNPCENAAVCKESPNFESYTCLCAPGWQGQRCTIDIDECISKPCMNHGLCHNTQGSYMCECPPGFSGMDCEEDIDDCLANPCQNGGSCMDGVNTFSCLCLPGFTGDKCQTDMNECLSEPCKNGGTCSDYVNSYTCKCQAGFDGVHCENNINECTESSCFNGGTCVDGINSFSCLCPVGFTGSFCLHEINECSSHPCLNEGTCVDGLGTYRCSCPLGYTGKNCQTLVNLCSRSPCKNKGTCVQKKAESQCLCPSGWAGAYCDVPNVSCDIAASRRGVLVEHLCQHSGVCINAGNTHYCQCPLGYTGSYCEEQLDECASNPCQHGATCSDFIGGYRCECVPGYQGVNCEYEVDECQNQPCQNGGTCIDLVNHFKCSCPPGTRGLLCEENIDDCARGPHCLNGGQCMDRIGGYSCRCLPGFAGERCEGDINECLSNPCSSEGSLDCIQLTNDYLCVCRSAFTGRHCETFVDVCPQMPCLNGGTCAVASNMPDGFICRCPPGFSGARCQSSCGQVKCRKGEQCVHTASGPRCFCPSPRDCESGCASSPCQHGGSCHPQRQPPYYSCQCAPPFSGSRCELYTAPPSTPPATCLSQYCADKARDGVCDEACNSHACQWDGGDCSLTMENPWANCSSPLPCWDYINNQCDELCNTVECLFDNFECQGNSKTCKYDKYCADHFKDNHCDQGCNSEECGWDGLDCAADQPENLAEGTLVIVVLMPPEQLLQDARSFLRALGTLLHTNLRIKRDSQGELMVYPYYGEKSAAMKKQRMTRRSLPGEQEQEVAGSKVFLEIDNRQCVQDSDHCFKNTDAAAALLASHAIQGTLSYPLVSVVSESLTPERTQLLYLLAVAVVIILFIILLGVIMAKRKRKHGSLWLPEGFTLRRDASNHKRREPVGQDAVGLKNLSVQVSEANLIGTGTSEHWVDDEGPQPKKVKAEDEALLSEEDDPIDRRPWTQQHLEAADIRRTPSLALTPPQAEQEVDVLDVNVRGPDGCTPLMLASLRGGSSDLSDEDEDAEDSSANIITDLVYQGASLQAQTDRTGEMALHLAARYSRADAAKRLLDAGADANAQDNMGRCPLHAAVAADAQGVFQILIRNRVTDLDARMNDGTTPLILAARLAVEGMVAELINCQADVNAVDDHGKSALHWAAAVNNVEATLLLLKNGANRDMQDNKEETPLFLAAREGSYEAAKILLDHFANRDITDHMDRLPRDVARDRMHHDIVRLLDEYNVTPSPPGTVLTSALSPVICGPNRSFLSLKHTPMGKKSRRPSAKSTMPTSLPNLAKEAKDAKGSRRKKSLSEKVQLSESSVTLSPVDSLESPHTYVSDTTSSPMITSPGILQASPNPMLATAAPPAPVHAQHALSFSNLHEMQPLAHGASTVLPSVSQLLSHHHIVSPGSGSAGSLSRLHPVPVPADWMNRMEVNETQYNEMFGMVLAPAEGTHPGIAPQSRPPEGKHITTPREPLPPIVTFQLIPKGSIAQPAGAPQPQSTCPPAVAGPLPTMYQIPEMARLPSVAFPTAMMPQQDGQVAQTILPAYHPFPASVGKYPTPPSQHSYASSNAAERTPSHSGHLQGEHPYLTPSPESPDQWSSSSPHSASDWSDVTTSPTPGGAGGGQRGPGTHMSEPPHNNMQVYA
Sequence of Neurogenic locus notch homolog protein 3 (Homo sapiens) (Q9UM47 whole entry, looked up): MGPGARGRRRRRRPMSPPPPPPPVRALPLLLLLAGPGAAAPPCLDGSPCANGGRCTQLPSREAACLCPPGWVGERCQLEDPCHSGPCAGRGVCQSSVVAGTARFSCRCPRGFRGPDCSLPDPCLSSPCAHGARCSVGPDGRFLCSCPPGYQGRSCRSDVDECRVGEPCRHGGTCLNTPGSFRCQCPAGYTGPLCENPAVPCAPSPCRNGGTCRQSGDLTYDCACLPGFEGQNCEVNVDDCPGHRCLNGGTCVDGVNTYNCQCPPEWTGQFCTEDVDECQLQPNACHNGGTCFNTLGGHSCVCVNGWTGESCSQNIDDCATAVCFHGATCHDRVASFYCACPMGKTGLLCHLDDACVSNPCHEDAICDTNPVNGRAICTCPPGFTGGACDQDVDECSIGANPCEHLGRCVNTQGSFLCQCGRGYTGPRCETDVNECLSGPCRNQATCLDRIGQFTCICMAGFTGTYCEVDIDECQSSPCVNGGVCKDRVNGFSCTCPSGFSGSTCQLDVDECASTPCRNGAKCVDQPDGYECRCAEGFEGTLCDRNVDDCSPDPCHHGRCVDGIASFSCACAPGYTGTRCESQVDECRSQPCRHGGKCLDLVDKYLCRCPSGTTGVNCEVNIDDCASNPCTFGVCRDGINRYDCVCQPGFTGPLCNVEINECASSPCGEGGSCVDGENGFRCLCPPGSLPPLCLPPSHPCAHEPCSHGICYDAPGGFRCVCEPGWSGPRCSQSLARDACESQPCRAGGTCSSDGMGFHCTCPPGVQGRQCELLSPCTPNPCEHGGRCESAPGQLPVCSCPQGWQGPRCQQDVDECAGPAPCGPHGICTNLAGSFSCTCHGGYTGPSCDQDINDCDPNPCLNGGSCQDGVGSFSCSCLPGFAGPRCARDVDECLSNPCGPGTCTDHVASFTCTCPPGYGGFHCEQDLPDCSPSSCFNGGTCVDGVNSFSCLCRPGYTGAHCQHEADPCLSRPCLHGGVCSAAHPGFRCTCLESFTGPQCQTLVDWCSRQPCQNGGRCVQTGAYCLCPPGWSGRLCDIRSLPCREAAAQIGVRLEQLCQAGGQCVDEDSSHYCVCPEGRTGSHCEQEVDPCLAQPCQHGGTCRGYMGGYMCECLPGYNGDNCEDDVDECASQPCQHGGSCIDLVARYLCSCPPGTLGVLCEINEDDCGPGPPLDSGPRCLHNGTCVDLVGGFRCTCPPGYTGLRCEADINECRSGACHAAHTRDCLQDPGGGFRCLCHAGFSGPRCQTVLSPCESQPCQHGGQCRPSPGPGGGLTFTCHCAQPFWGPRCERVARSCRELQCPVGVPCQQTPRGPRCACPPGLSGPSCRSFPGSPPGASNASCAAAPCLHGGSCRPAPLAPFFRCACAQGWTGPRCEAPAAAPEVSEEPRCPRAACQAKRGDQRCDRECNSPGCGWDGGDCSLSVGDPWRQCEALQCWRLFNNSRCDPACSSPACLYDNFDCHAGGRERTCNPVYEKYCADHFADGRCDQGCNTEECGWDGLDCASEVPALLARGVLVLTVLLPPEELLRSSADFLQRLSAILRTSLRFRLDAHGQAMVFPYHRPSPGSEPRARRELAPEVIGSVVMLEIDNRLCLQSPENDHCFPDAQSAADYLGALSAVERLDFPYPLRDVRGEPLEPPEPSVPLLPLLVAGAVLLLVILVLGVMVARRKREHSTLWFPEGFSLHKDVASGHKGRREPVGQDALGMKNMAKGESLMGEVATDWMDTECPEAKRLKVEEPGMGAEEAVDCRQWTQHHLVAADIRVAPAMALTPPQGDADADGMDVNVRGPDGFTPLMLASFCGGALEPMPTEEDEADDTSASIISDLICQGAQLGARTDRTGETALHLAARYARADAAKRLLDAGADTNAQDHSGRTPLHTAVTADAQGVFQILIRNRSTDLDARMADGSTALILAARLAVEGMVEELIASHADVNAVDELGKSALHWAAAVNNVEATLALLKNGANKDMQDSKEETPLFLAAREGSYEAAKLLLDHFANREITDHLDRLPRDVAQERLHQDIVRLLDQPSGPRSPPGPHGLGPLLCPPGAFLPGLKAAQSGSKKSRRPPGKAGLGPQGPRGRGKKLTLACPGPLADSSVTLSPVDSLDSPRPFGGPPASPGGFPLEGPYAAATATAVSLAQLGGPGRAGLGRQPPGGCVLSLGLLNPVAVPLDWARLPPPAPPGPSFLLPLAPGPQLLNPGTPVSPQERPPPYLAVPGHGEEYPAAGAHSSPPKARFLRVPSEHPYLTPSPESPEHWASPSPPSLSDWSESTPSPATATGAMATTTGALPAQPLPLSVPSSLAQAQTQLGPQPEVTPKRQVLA

For `COCCOC(=O)N1C(=O)[C@@]2(c3ccccc31)[C@H](c1ccc(O)cc1)N1[C@H](c3ccccc3)[C@H](c3ccccc3)OC(=O)[C@H]1[C@@H]2C(N)=O`, the composite z-score in experiment [1] is 0.113; in experiment [2], 0.192; in [3], -0.106; in experiment [4], -0.304; in experiment [5] it was -0.818; in experiment [6], 0.178. Besides, the composite z-score in experiment [7] is 0.651; in [9], -0.722; in experiment [10], -0.226; in experiment [11], -0.0183; in [15], 2.35; in experiment [17] it was -0.126. Also, the composite z-score in experiment [18] is -0.678; in experiment [19] it was -0.474; in [20], -0.16. Moreover, the z-score in experiment [8] was -1.16 (inactive); in [12] it was 0.396 (inactive); in experiment [13], -0.153 (inactive); in [14], 0.549 (inactive); in [16] it was -0.29 (inactive).

Regarding `O=S(=O)(NCCCO)c1ccc(Br)cc1`, the composite z-score in experiment [1] is -0.109; in experiment [2] it was 1.04; in experiment [3] it was -0.112; in experiment [4] it was 0.209; in experiment [5], 0.433; in [6], 1.07. The composite z-score is 1.07 in experiment [7]; 0.14 in [9]; -0.226 in experiment [10]; 0.607 in experiment [11]; 1.18 in experiment [15]; -0.18 in experiment [17]. Besides, the composite z-score in experiment [18] was 0.355; in experiment [19], -0.271; in experiment [20], -0.0363. Besides, the z-score in experiment [8] was -1.91 (inactive); in experiment [12], -1.72 (inactive); in [13], -1.57 (inactive); in experiment [14], -0.531 (inactive); in experiment [16], 0.707 (inactive).

For `CC(C)C(CO)N1C(=O)[C@@H]2[C@H]3C(=O)OCC=C[C@H]3OC23C=CCN(c2ccc4ccccc4c2)C(=O)[C@@H]13` (stereo not given in full), the composite z-score in experiment [1] is 0.316; in experiment [2], -0.377; in experiment [3], -0.169; in [4] it was -0.134; in experiment [5] it was -1.13; in [6], 0.187. The composite z-score in experiment [7] was -0.111; in [9], -0.527; in [10] it was 0.0373; in [11], -0.382; in experiment [15], 0.607; in experiment [17] it was -0.192. The values for the composite z-score in [18], in experiment [19] and in [20] were -1.21, -0.319 and -0.127, respectively. The z-score in experiment [8] is 0.125 (inactive); in experiment [12] it was 0.523 (inactive); in [13] it was -0.494 (inactive); in experiment [14], 1.17 (inactive); in experiment [16], 0.0732 (inactive).

Turning to `CC(C)(C)OC(=O)CC[C@@]1(C(=O)NCC(O)CO)N=C(c2ccc(OCCCO)cc2)O[C@@H]1c1ccccc1` (stereo not given in full), the composite z-score in [1] was 0.222; in [2], 1.68; in experiment [3], -0.11; in experiment [4], 0.0407; in [5], 0.739; in experiment [6] it was 1.8. Moreover, the composite z-score in experiment [7] is 1.35; in [9], 0.74; in [10], 0.12; in experiment [11] it was 1.46; in experiment [15] it was 3.77; in experiment [17], 0.0689. Further, the values for the composite z-score in experiment [18], in experiment [19] and in [20] were -0.364, 0.356 and -0.071, respectively. Moreover, the z-score was 1.74 (inactive) in [8]; 0.531 (inactive) in experiment [12]; 0.18 (inactive) in experiment [13]; 0.375 (inactive) in experiment [14]; -0.103 (inactive) in experiment [16].

In the case of `Cc1ccc(S[C@]2(C(=O)NCCCN(C)C)CC(=O)N(C(C)C)[C@@H]2c2ccc(CO)cc2I)cc1`, the composite z-score in experiment [1] was 0.052; in experiment [2] it was -0.54; in experiment [3], -0.0954; in experiment [4], -0.238; in experiment [5] it was -0.373; in experiment [6], 0.994. The composite z-score is 0.861 in [7]; -0.152 in [9]; -0.354 in experiment [10]; 1.05 in experiment [11]; 2.88 in experiment [15]; -0.0654 in experiment [17]. Moreover, the figures for the composite z-score in experiment [18], in experiment [19] and in experiment [20] were -0.521, -0.0055 and -0.142, respectively. Also, the z-score is -0.312 (inactive) in [8]; -1.25 (inactive) in [12]; -2.91 (inactive) in experiment [13]; -1.13 (inactive) in [14]; 0.0601 (inactive) in experiment [16].

For the origin of these results see PubChem BioAssay.
